Experimental data taken from PubChem BioAssay (NCATS).
Records with an inconclusive call do not appear. Values without a mark were called inactive. Activity calls are given as the source filed them. Calls follow the shape of the dose curve; as a rule, active = well fitted curve in the direction sought with a large enough effect; inconclusive = small, poorly fitted or top-dose-only effect, or another doubt; inactive = no such curve, though single readings can be large; an effect the other way counts as inactive or inconclusive.

Test: BET inhibitor-based combinations targeting novel dependencies in MECOM-rearranged (r) AML: SET-2 cell line (AID 2202231); also: nearly all actives have a fitted effect of over 35% in size;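 as to viability: plate controls were DMSO treated cells for no effect and wells without cells for full effect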
Settings: SET-2 AML cells viability, CellTiter-Glo luminescence, 48 h; viability: stronger effect = lower value, concentration not given here
Procedure, shortened: (§1)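 Here, 11-point titrations of each agent were applied to 500 seeded cells and incubated 48 hr; CellTiter-Glo signal, scaled against DMSO and empty wells, was integrated as AUC, then Z-scored within the individual line.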
Potency is read from the fitted curve at half-maximal effect.

SMILES	viability [%]	Potency
CC1=C(/C=C/C(C)=C/C=C/C(C)=C/C(=O)O)C(C)(C)CCC1	106	
COc1ccccc1N1CCN(CC(O)COc2cccc3ccccc23)CC1 (configuration not stated)		13.2 µM (active)
Cc1[nH]c(=O)c(C#N)cc1-c1ccc2nccn2c1	118	
NNCCc1ccccc1	108	
COc1cc(/C=C(\C#N)C(=O)Nc2nnc(C(F)(F)F)s2)ccc1OCc1ccc(C(F)(F)F)cc1C(F)(F)F	111	
Clc1ccc2c(N3CCN(CCCN4CCN(c5ccnc6cc(Cl)ccc56)CC4)CC3)ccnc2c1	76.4	
Cn1ccc2cc3c(cc21)CCN3C(=O)Nc1cccnc1	105	
O=C1Nc2ccc(I)cc2/C1=C/c1cc(Br)c(O)c(Br)c1	96.6	
COc1ccccc1OCC(O)CN1CCN(CC(=O)Nc2c(C)cccc2C)CC1 (configuration not stated)	110	
COc1ccc(/C=C/C(=O)Nc2ccccc2C(=O)O)cc1OC	104	

Test: BET inhibitor-based combinations targeting novel dependencies in MECOM-rearranged (r) AML: OCI-AML3 cell line (AID 2202232); also: nearly all actives have a fitted effect of over 35% in size;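 as to viability (% of control): plate controls were DMSO vehicle wells for no effect and wells without cells for full effect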
Settings: CellTiter-Glo luminescence, 48 h; Potency: OCI-AML3 viability; series mostly up to 46 µM; viability (% of control): at the top concentration
Procedure, shortened: as §1

SMILES	Potency	viability (% of control) [%]
CC1=C(/C=C/C(C)=C/C=C/C(C)=C/C(=O)O)C(C)(C)CCC1	7.42 µM (active)	
Cc1[nH]c(=O)c(C#N)cc1-c1ccc2nccn2c1		109
O=C1c2c(O)cc(O)cc2OC(c2ccc(O)c(O)c2)C1O (configuration not stated)	23.5 µM (active)	
NNCCc1ccccc1	7.42 µM (active)	
Clc1ccc2c(N3CCN(CCCN4CCN(c5ccnc6cc(Cl)ccc56)CC4)CC3)ccnc2c1		91.3
CC1(C)NC(=O)N(c2ccc([N+](=O)[O-])c(C(F)(F)F)c2)C1=O		121
C[C@H](Cc1ccc(O)c(O)c1)[C@@H](C)Cc1ccc(O)c(O)c1	3.32 µM (active)	
COc1ccc(/C=C/C(=O)Nc2ccccc2C(=O)O)cc1OC		111

Test: BET inhibitor-based combinations targeting novel dependencies in MECOM-rearranged (r) AML: MV-4-11 cell line (AID 2202233); also: nearly all actives have a fitted effect of over 45% in size;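 as to viability, % of control: plate controls were DMSO for no effect and blank wells for full effect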
Settings: MV-4-11 AML viability, CellTiter-Glo luminescence, 48 h; series mostly up to 46 µM; viability, % of control: at the top concentration
Procedure, shortened: (§2)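 Normalized to DMSO and empty-well controls, the luminescence data from CellTiter-Glo after 48 hr drug exposure were fitted across 11 concentrations. Reported metrics are area under the dose-response curve and its Z-transformed form.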

SMILES	Potency	viability, % of control [%]
O=c1cc(N2CCOCC2)oc2c(-c3ccccc3)cccc12	13.2 µM (active)	
CC1=C(/C=C/C(C)=C/C=C/C(C)=C/C(=O)O)C(C)(C)CCC1	0.59 µM (active)	
Cc1[nH]c(=O)c(C#N)cc1-c1ccc2nccn2c1		127
O=C1c2c(O)cc(O)cc2OC(c2ccc(O)c(O)c2)C1O (configuration not stated)	18.6 µM (active)	
NNCCc1ccccc1		104
COc1cc(/C=C(\C#N)C(=O)Nc2nnc(C(F)(F)F)s2)ccc1OCc1ccc(C(F)(F)F)cc1C(F)(F)F		109
O=C1Nc2ccc(I)cc2/C1=C/c1cc(Br)c(O)c(Br)c1		86.2
COc1ccccc1OCC(O)CN1CCN(CC(=O)Nc2c(C)cccc2C)CC1 (configuration not stated)		117
C[C@H](Cc1ccc(O)c(O)c1)[C@@H](C)Cc1ccc(O)c(O)c1	2.95 µM (active)	
COc1ccc(/C=C/C(=O)Nc2ccccc2C(=O)O)cc1OC		104

Test: BET inhibitor-based combinations targeting novel dependencies in MECOM-rearranged (r) AML: HNT-34 cell line (AID 2202234); also: nearly all actives have a fitted effect of over 35% in size;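 as to viability (% of control): plate controls were vehicle wells for no effect and cell-free wells for full effect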
Settings: HNT-34 AML viability, CellTiter-Glo luminescence, 48 h; series mostly up to 46 µM; viability (% of control): at the top concentration
Procedure, shortened: as §2

SMILES	viability (% of control) [%]	Potency
Cc1[nH]c(=O)c(C#N)cc1-c1ccc2nccn2c1	108	
NNCCc1ccccc1	96.9	
COc1cc(/C=C(\C#N)C(=O)Nc2nnc(C(F)(F)F)s2)ccc1OCc1ccc(C(F)(F)F)cc1C(F)(F)F	94	
Clc1ccc2c(N3CCN(CCCN4CCN(c5ccnc6cc(Cl)ccc56)CC4)CC3)ccnc2c1	96.2	
CC1(C)NC(=O)N(c2ccc([N+](=O)[O-])c(C(F)(F)F)c2)C1=O	100	
Cn1ccc2cc3c(cc21)CCN3C(=O)Nc1cccnc1	104	
COc1ccccc1OCC(O)CN1CCN(CC(=O)Nc2c(C)cccc2C)CC1 (configuration not stated)	113	
C[C@H](Cc1ccc(O)c(O)c1)[C@@H](C)Cc1ccc(O)c(O)c1		8.33 µM (active)
Cc1c(OCC(F)(F)F)ccnc1CS(=O)c1nc2ccccc2[nH]1 (configuration not stated)	101	
COc1ccc(/C=C/C(=O)Nc2ccccc2C(=O)O)cc1OC	102	

Test: BET inhibitor-based combinations targeting novel dependencies in MECOM-rearranged (r) AML: UCSD-AML1 cell line (AID 2202235); also: nearly all actives have a fitted effect of over 40% in size;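 as to viability (% of control): plate controls were DMSO vehicle wells for no effect and blank wells for full effect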
Settings: UCSD-AML1 AML cells viability, CellTiter-Glo, 48 h; series mostly up to 46 µM; viability (% of control): at the top concentration
Procedure, shortened: as §2

SMILES	viability (% of control) [%]	Potency	outcome
CC1=C(/C=C/C(C)=C/C=C/C(C)=C/C(=O)O)C(C)(C)CCC1	84.3		
COc1ccccc1N1CCN(CC(O)COc2cccc3ccccc23)CC1 (configuration not stated)		5.25 µM (active)	
Cc1[nH]c(=O)c(C#N)cc1-c1ccc2nccn2c1	108		
Cc1oncc1C(=O)Nc1ccc(C(F)(F)F)cc1	109		
O=C1c2c(O)cc(O)cc2OC(c2ccc(O)c(O)c2)C1O (configuration not stated)			inactive
NNCCc1ccccc1	107		
COc1cc(/C=C(\C#N)C(=O)Nc2nnc(C(F)(F)F)s2)ccc1OCc1ccc(C(F)(F)F)cc1C(F)(F)F	108		
Clc1ccc2c(N3CCN(CCCN4CCN(c5ccnc6cc(Cl)ccc56)CC4)CC3)ccnc2c1	99.9		
CC1(C)NC(=O)N(c2ccc([N+](=O)[O-])c(C(F)(F)F)c2)C1=O	107		
Cn1ccc2cc3c(cc21)CCN3C(=O)Nc1cccnc1	110		
Cc1c(OCC(F)(F)F)ccnc1CS(=O)c1nc2ccccc2[nH]1 (configuration not stated)	103		
COc1ccc(/C=C/C(=O)Nc2ccccc2C(=O)O)cc1OC	118		

Test: BET inhibitor-based combinations targeting novel dependencies in MECOM-rearranged (r) AML: AML-191 cell line (AID 2202236; also: nearly all actives have a fitted effect of over 35% in size;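 as to viability (% of control): plate controls were vehicle wells for no effect and wells without cells for full effect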)
Settings: AML-191 viability, CellTiter-Glo luminescence, 48 h; series mostly up to 46 µM; viability (% of control): at the top concentration
Procedure, shortened: as §1

SMILES	Potency	viability (% of control) [%]
COc1ccccc1N1CCN(CC(O)COc2cccc3ccccc23)CC1 (configuration not stated)	9.34 µM (active)	
CC1(C)NC(=O)N(c2ccc([N+](=O)[O-])c(C(F)(F)F)c2)C1=O		100
Cn1ccc2cc3c(cc21)CCN3C(=O)Nc1cccnc1		102
O=C1Nc2ccc(I)cc2/C1=C/c1cc(Br)c(O)c(Br)c1	18.6 µM (active)	
C[C@H](Cc1ccc(O)c(O)c1)[C@@H](C)Cc1ccc(O)c(O)c1	11.8 µM (active)	
Cc1c(OCC(F)(F)F)ccnc1CS(=O)c1nc2ccccc2[nH]1 (configuration not stated)		90.4
COc1ccc(/C=C/C(=O)Nc2ccccc2C(=O)O)cc1OC		108
